PubChem BioAssay
Calls of active or inactive are those of the source.

Tests used:
[1] = test system: PRMT1 (protein arginine N-methyltransferase 1); assay: small molecules binding arginine methyltransferase PRMT1 – biochemical, small-molecule microarray, 635 nm fluorescence, primary screen (AID 1088); settings: higher = more signal;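 note: binding of Prmt1 protein to compounds spotted on small-molecule microarray slides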
[2] = growth effects on S. cerevisiae YJM789 – YJM789 clinical isolate, OD600, 24 h, basal, primary screen (AID 1089); settings: higher = more signal, called active from +8 up or from −8 down;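 note: growth of clinical yeast isolate S. cerevisiae YJM 789 seeded 1000 cells per well; test concentration not given here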
[3] = S. pombe growth modifiers, basal conditions – strain 972, OD600, 24 h, no modulator, primary screen (AID 1090);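 note: basal condition with compound alone and no growth modifier present; test concentration not given here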; settings: S. pombe 972 growth, higher = more signal, called active from +8 up or from −8 down
[4] = budding yeast growth modifiers under rapamycin – strain BY4716, OD600, 96 h, primary screen (AID 1091); note: test concentration not given here; settings: S. cerevisiae BY4716 + rapamycin, higher = more signal, called active from +8 up or from −8 down
[5] = molecular target: Torsin-1A-interacting protein 2 (Homo sapiens) (UniProt Q8NFQ8); assay: small molecules binding lysate-expressed LULL1 – cell lysate, human LULL1 lysate, 635/667 nm fluorescence, primary screen (AID 1092); settings: small-molecule microarray, hLULL1 lysate binding, 635 nm fluorescence; higher = more signal;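 note: probe is lysate of COS7 cells overexpressing human LULL1; score merges per-feature 667 nm fluorescence with signal-to-noise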
Chain of Torsin-1A-interacting protein 2 (Homo sapiens) (Q8NFQ8 whole entry, looked up): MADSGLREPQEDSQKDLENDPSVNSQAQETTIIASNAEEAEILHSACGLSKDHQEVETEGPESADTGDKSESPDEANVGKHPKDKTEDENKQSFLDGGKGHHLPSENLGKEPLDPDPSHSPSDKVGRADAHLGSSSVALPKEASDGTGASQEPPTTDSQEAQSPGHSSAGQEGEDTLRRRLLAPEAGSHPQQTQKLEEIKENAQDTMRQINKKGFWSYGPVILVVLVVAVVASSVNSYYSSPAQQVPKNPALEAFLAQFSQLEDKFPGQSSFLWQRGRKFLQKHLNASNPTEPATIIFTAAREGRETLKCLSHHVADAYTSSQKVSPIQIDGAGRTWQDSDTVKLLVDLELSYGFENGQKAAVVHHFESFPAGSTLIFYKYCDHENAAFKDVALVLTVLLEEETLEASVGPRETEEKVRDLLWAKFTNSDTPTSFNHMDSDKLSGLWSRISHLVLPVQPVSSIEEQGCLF

[6] = optical density change of DRC41 E. coli – strain DRC41, OD650, 24 h, E. coli filamentation project, primary screen (AID 1093);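 note: MC1000 strain lacking acrAB efflux and sulA so SOS filamentation is blocked; test concentration not given here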; settings: E. coli DRC41 growth, higher = more signal, called active from +8 up or from −8 down
[7] = probe aLefty2 binding to arrayed compounds – biochemical, biotinylated probe, 635/667 nm fluorescence, primary screen (AID 1094); settings: small-molecule microarray, higher = more signal;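 note: score merges spot fluorescence near 667 nm with spot signal-to-noise ratio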
[8] = test system: Noggin (protein binding on small-molecule microarray); assay: small molecules binding Noggin protein – biochemical, 635/667 nm fluorescence, primary screen (AID 1095); settings: 635 nm fluorescence, higher = more signal;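 note: score merges 667 nm feature fluorescence with signal to noise over triplicate slides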
[9] = molecular target: Neurogenic locus notch homolog protein 3 (Homo sapiens) (UniProt Q9UM47); assay: small molecules binding NOTCH3 protein – biochemical, 635/667 nm fluorescence, primary screen (AID 1096); settings: small-molecule microarray, 635 nm fluorescence, higher = more signal
Chain of Neurogenic locus notch homolog protein 3 (Homo sapiens) (Q9UM47 whole entry, looked up): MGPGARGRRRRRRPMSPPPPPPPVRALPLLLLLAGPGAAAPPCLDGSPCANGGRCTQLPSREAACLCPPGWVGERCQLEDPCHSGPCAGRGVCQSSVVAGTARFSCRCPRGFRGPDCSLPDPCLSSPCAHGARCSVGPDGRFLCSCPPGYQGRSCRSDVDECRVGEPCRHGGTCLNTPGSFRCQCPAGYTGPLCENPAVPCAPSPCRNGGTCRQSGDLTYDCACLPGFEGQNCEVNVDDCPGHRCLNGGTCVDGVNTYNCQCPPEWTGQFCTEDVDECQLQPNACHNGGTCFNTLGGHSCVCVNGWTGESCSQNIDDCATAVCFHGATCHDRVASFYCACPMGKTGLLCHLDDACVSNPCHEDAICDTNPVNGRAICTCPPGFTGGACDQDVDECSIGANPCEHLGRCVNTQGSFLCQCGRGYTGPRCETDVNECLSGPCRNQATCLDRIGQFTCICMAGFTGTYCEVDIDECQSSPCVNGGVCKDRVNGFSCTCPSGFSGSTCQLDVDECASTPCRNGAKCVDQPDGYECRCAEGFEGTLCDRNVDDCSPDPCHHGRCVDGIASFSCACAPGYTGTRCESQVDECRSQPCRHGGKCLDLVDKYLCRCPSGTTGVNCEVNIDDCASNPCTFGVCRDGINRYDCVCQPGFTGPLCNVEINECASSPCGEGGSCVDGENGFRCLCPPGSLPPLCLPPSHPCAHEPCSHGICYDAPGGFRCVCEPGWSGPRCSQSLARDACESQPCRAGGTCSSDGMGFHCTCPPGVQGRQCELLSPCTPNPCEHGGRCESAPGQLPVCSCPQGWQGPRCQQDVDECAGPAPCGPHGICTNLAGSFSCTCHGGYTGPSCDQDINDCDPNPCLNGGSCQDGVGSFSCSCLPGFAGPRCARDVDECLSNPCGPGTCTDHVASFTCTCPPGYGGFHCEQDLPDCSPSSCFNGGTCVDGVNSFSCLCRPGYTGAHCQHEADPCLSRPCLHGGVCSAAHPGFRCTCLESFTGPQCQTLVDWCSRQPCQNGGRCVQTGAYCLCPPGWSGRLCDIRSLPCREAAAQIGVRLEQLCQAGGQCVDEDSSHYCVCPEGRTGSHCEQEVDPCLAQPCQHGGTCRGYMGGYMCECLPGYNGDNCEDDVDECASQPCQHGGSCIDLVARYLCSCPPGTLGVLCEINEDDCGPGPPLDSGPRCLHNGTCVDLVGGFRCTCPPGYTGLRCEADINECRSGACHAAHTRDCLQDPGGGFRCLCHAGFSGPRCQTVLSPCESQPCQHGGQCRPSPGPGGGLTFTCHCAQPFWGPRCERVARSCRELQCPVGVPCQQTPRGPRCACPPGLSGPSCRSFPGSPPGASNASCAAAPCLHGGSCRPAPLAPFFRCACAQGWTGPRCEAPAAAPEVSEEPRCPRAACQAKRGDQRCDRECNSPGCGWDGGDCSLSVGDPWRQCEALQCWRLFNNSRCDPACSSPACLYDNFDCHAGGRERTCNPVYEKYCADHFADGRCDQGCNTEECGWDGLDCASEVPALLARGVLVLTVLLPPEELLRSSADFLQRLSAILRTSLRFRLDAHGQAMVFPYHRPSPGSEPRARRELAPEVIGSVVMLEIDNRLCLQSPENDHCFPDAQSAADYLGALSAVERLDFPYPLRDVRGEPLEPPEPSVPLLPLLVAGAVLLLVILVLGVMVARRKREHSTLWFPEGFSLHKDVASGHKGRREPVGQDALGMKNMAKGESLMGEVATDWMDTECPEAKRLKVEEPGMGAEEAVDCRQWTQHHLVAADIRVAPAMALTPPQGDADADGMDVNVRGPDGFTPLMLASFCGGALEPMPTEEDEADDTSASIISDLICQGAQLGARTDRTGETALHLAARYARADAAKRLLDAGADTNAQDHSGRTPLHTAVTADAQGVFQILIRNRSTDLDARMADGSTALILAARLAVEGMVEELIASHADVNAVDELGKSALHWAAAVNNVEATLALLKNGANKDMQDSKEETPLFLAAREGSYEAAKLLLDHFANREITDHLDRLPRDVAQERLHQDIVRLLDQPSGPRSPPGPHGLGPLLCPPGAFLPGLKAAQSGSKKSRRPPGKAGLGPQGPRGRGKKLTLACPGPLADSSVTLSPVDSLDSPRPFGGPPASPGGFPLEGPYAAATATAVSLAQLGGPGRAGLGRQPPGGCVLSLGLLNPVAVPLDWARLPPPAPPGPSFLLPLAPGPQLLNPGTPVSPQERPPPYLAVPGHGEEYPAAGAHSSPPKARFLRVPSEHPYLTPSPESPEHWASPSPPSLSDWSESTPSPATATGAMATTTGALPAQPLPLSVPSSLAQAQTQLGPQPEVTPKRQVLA

[10] = probe aEGFR binding to arrayed compounds – biochemical, biotinylated probe, 635/667 nm fluorescence, primary screen (AID 1097); settings: small-molecule microarray, higher = more signal;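 note: probe is a biotinylated anti-EGFR antibody binding compounds printed on slides; score combines fluorescence near 667 nm and signal to noise of each spot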
[11] = test system: Plasmodium falciparum Sir2 (PF13_0152, Sir2A); assay: Plasmodium falciparum Sir2A binding compounds – biochemical, small-molecule microarray, 635 nm fluorescence, primary screen (AID 1098); settings: fluorescence 635 nm, higher = more signal;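 note: score merges spot fluorescence intensity with its signal-to-noise ratio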
[12] = probe aDKK1 binding to arrayed compounds – biochemical, biotinylated probe, 635/667 nm fluorescence, primary screen (AID 1099); settings: small-molecule microarray, higher = more signal;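 note: score merges 667nm spot fluorescence with signal to noise across triplicate slides; reference of the scale not given here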
[13] = probe aCHRDL2 binding to arrayed compounds – biochemical, biotinylated probe, 635/667 nm fluorescence, primary screen (AID 1100); settings: small-molecule microarray, higher = more signal
[14] = change in splice reporter luminescence, either direction, cell-based, HEK293, spliceosome inhibition project, primary screen (AID 1101); settings: HEK293 splicing luciferase reporter, 24 h, higher = more signal, called active from +8 up or from −8 down;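 note: HEK293 cells carrying a splicing-competent luciferase reporter gene; test concentration not given here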
[15] = molecular target: Fibroblast growth factor 10 (Homo sapiens) (UniProt O15520); assay: compounds binding fibroblast growth factor 10 – biochemical, small-molecule microarray, 635 nm fluorescence, primary screen (AID 1102); settings: FGF10 binding, fluorescence 635 nm, higher = more signal
Chain of Fibroblast growth factor 10 (Homo sapiens) (O15520 whole entry, looked up): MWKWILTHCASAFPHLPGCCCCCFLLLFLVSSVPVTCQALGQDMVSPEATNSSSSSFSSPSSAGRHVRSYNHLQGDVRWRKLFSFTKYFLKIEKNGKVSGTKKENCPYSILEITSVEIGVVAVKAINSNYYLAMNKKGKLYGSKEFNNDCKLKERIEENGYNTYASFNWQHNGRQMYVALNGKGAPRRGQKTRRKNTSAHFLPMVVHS

[16] = test system: glycogen synthase kinase-3 (GSK3A per assay name; protocol says GSK3B); assay: compounds binding glycogen synthase kinase-3 – biochemical, small-molecule microarray, 635 nm fluorescence, GSK3A, primary screen (AID 1103); settings: fluorescence 635 nm, higher = more signal; note: the record names both GSK3A and GSK3B
[17] = molecular target: Epidermal growth factor receptor (Homo sapiens) (UniProt P00533); assay: compounds binding epidermal growth factor receptor – biochemical, small-molecule microarray, 635 nm fluorescence, primary screen (AID 1104); settings: EGFR binding, higher = more signal;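 note: score merges 667 nm emission intensity with spot signal to noise over triplicate slides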
Chain of Epidermal growth factor receptor (Homo sapiens) (P00533 whole entry, looked up): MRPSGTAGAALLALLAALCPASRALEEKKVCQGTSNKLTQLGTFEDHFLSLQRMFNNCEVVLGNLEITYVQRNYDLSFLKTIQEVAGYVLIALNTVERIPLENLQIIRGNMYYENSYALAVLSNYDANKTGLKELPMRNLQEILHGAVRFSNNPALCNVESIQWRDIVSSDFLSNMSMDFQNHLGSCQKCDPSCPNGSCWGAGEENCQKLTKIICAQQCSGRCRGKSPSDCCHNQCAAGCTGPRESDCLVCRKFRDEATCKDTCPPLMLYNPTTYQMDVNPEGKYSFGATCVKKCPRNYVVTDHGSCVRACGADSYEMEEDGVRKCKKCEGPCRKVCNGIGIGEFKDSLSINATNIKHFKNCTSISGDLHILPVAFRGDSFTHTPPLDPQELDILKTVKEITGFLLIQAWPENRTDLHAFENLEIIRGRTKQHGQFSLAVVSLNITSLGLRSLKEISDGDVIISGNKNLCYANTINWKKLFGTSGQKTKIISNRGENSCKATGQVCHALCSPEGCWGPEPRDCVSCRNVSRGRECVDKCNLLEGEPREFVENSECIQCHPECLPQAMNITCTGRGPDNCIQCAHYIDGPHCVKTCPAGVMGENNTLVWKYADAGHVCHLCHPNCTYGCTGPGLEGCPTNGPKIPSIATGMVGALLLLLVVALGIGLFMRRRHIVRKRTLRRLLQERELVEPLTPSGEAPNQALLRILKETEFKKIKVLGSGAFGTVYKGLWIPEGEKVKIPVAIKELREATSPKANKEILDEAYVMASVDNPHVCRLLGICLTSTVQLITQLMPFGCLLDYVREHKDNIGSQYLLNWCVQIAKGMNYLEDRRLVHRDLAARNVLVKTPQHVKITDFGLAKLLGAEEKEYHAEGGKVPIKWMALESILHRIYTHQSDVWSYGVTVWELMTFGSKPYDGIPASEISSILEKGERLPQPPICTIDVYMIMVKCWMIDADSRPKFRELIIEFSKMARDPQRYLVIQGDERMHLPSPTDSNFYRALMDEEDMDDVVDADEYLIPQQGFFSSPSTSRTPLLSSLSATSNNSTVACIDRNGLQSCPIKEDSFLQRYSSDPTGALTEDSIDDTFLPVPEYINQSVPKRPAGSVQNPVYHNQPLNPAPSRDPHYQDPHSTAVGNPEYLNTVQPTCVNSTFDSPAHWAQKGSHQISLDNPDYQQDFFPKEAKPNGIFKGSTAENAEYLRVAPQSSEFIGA

[18] = molecular target: Follistatin-related protein 3 (Homo sapiens) (UniProt O95633); assay: compounds binding follistatin-related protein 3 – biochemical, small-molecule microarray, 635 nm fluorescence, primary screen (AID 1105); settings: FSTL3 binding, higher = more signal;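 note: score merges emission near 667 nm and signal to noise per printed spot across three slides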
Chain of Follistatin-related protein 3 (Homo sapiens) (O95633 whole entry, looked up): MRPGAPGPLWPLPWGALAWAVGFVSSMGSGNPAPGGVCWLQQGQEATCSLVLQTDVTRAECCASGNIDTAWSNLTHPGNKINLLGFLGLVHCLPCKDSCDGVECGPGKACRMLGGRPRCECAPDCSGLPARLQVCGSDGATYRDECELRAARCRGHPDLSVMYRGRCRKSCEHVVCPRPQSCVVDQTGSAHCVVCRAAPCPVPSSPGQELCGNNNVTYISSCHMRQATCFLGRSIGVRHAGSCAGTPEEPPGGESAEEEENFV

[19] = molecular target: Dickkopf-related protein 1 (Homo sapiens) (UniProt O94907); assay: small molecules binding DKK1 protein – biochemical, small-molecule microarray, 635 nm fluorescence scan, primary screen (AID 1106); settings: higher = more signal;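 note: score merges emission near 667 nm with signal to noise over three replicate slides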
Chain of Dickkopf-related protein 1 (Homo sapiens) (O94907 whole entry, looked up): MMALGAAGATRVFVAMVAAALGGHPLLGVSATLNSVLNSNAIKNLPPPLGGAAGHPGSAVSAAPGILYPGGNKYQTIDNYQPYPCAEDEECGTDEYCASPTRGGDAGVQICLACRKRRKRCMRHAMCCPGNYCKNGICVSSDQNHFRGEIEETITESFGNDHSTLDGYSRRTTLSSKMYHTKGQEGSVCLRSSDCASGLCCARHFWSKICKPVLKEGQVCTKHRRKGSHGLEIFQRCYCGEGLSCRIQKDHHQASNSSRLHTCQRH

[20] = test system: Inhibin beta A chain (activin A); assay: small molecules binding activin A – biochemical, small-molecule microarray, 635 nm fluorescence scan, primary screen (AID 1107); settings: INHBA, higher = more signal;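 note: mouse activin A protein probed at 4.33 µg/mL on printed slides; score merges bound-protein fluorescence near 667 nm with spot signal-to-noise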

SMILES	composite z-score [1]	z-score [2]	z-score [3]	z-score [4]	composite z-score [5]	z-score [6]	composite z-score [7]	composite z-score [8]	composite z-score [9]	composite z-score [10]	composite z-score [11]	composite z-score [12]	composite z-score [13]	z-score [14]	composite z-score [15]	composite z-score [16]	composite z-score [17]	composite z-score [18]	composite z-score [19]	composite z-score [20]
COC(=O)C(CC#Cc1ccc2c(c1)[C@]1(C(=O)N2)[C@H](c2ccc(O)cc2)N2[C@H](c3ccccc3)[C@H](c3ccccc3)OC(=O)[C@H]2[C@@H]1C(=O)NC[C@H](O)c1ccccc1)C(=O)OC	1.55	0.31 (inactive)	0.174 (inactive)	-0.131 (inactive)	1.97	-0.968 (inactive)	0.0634	0.668	1.09	0.128	-0.282	0.6	0.405	0.0183 (inactive)	0.986	1.11	0.588	0.523	0.432	0.335
COc1cccc(C)c1NC(=O)O[C@H]1[C@H](OC(=O)Nc2ccccc2-c2ccccc2)[C@H](OC(=O)Nc2ccccc2-c2ccccc2)[C@@H](OC)O[C@@H]1CO	1.54	1.24 (inactive)	0.671 (inactive)	5.69 (inactive)	3.18	0.0918 (inactive)	0.225	1.14	1.07	-0.0824	0.861	0.796	0.549	0.118 (inactive)	1.18	1.33	0.649	1.3	0.717	0.729
COc1cc2c(cc1O)C(C1CC1)N(Cc1cccc(OC(F)(F)F)c1)CC2 (stereo not given)	0.694	-2.19 (inactive)	-5.25 (inactive)	-2.53 (inactive)	1.88	0.394 (inactive)	-0.0575	-0.242	-0.167	0.0009	-0.102	0.149	0.542	0.654 (inactive)	-0.293	-0.567	-0.881	-0.0671	-0.248	1.45
COc1ccc([C@H]2OC[C@@H]3C[C@H](Cc4ccccc4)C(=O)N32)cc1	-0.476	1.35 (inactive)	-2 (inactive)	0.861 (inactive)	0.449	-0.238 (inactive)	-0.155	0.614	0.363	-0.0978	-0.33	-0.157	-0.598	-0.524 (inactive)	0.439	-0.0107	0.212	0.401	0.313	0.0048
CS(=O)(=O)CCOC(=O)C1=CC(c2ccc(CO)cc2)=CC(C2CC2)N(Cc2sc3ccccc3c2Cl)C=C1C(=O)OCCS(C)(=O)=O (stereo not given)	1.46	-0.348 (inactive)	-3.82 (inactive)	-1.23 (inactive)	1.67	-3.01 (inactive)	0.106	0.471	0.946	-0.0188	0.677	0.251	0.365	2.53 (inactive)	0.686	0.519	0.645	1.21	0.334	1.63
COC(=O)[C@@H]1N=C(c2ccc(OCCCO)cc2)O[C@@H]1C	1.28	0.464 (inactive)	-0.0679 (inactive)	-0.184 (inactive)	-0.0276	0.98 (inactive)	0.0539	0.0641	0.0599	-0.0465	-0.0756	0.017	0.795	0.04 (inactive)	0.965	0.16	-0.55	-0.0372	0.0375	-0.004
